Hit rate of the full screen: of about 69,000 compounds, about 8,600 (12%) showed an effect of 50% or more. The entries come from a sample that favours strong results as a whole.

This note sets out measurements from ChEMBL document CHEMBL4513216, “Probing the Open Global Health Chemical Diversity Library for Multistage-Active Starting Points for Next-Generation Antimalarials” (ACS Infect Dis, 2020).

The test concerns Plasmodium berghei. The test can be described thus: Screen against P. berghei liver stage (PbLuc), transformed with Luciferase, at 10uM. In kind it is functional, HepG2. As to conditions: tested at 10 uM.
Regarding `CC(C)c1noc(C(C)S(=O)(=O)Cc2nc(C3CC3)no2)n1` (centres undefined), the INHIBITION is on record as 70%.

As for `Cc1cc(NC(=O)NCC(C(C)C)N2CCOCC2)n(C)n1` (centres undefined), the INHIBITION was 28.8%.

`CCn1cnnc1CNC(=O)Cc1ccc2c(c1)OCCO2`: the INHIBITION is given as 1.78%.

As for `Cc1nc(CSCc2ccc(OCC(F)(F)F)nc2)no1`, the INHIBITION was 40.7%.

Consider `Cc1cc(NC(=O)CN2CCCC2c2noc(C(C)C)n2)on1` (centres undefined), for which the INHIBITION was -7.31%.

In the case of `Cc1ccccc1C(C)NC(=O)c1ccc(=O)n(C)c1` (centres undefined), the INHIBITION came to 25.5%.

As to `Nc1nccc(C2CCCCN2Cc2cccc(F)c2)n1` (centres undefined), the INHIBITION stood at 52%.

For `CNc1nnc(CCn2nc(C)c(Br)c2C)s1`, the INHIBITION is given as 7.38%.

For the molecule `CCn1cc(CNC2CCN(c3cccc(C)c3C)CC2)cn1`, the INHIBITION was found to be -12.1%.

Turning to `CC1CN(C)CCN1C(=O)Nc1nc(-c2ccco2)cs1` (centres undefined), the INHIBITION is recorded as 14%.

As for `Cc1cs/c(=N/C(=O)c2csc(NCC(C)C)n2)[nH]1`, the INHIBITION was found to be 90.8%.

For `COCc1ccc(C(=O)N2CC[C@@](O)(COC)C(C)(C)C2)o1`, the INHIBITION was determined as -26.2%.

For the molecule `CCn1cc(CNCC(c2ccc(Cl)cc2)n2cccn2)cn1` (centres undefined), the INHIBITION is 3.58%.

As to `CCc1cnc2c(c1NCc1cccc(OC)c1)c(=O)n(C)c(=O)n2C`, the INHIBITION is listed as 55.3%.

Consider `CCc1nc2c(N3CCC4(CC3)CNC(=O)C4)ncnc2o1`, for which the INHIBITION is on record as 9.91%.

As for `Cc1cc(C(=O)N2CCCC(c3cc(=O)nc4n3CCC4)C2)on1` (centres undefined), the INHIBITION is 20.6%.

`COc1ccccc1OCCN(C)Cc1c(C2CC2)[nH]c2ncccc12`: the INHIBITION stood at 10.7%.

For the molecule `Cc1cccc(CN2CCC3(CCC(CC(=O)N(C)C)CC3)CC2)n1`, the INHIBITION is listed as 23.1%.

Take `Cc1ccccc1-c1noc(CN2CC(n3cccn3)C2)n1`: the INHIBITION is -33.7%.

Regarding `O=C(COc1ccccc1)NCC1CCN(Cc2ccsc2)CC1`, the INHIBITION worked out at 27%.

Take `CCn1ccnc1C1CCN(Cc2c(F)cccc2F)CC1`: the INHIBITION is reported as 43.9%.

On to `CN(C)CCN1CCCC12CCN(C(=O)c1ccco1)CC2`, for which the INHIBITION was -20.8%.

For the molecule `Cc1cccc2c1ccn2CC(=O)NC[C@@H]1CCCN2CCCC[C@H]12`, the INHIBITION is on record as 51.9%.

With `O=C(c1cscn1)N1CC[C@@H]2[C@@H]1CCN2CC1CCOCC1`, the INHIBITION was -41%.

With `COc1ccc(C2CNCCN2C(=O)c2nccc3ccccc23)cc1` (centres undefined), the INHIBITION was found to be 32.3%.

Regarding `CCN(CC)C(=O)CCc1nc(-c2cnn3c(C)cc(C)nc23)no1`, the INHIBITION is 57.7%.

`COCc1nc(N(C)C)ncc1C(=O)Nc1cc(C)cc(C)c1`: the INHIBITION was 35%.

Consider `Cc1cc(C)c(S(N)(=O)=O)cc1C(=O)NCCN1CCC(C)CC1`, for which the INHIBITION was found to be -7.83%.

In the case of `c1ccc(-c2nnc(CN3CCCC(Cn4cncn4)C3)o2)cc1` (centres undefined), the INHIBITION is 9.31%.

Turning to `O=C(Cc1cccc(F)c1)N1CCc2ncnc(NC3CC3)c2CC1`, the INHIBITION is recorded as 14%.

For `Cc1cccc(NC(=O)c2ccc(OCc3nnnn3C)cc2)n1`, the INHIBITION is given as -83.3%.

Take `CCCNC(=O)CNc1cc(C#N)ccc1OCC`: the INHIBITION was found to be 60.5%.

As for `CC(C)c1cc(NC(=O)CN2CCC(C(N)=O)CC2)on1`, the INHIBITION came out at 9.64%.

Consider `Cc1n[nH]c(C2CN(Cc3nnc(C4CC4)n3C)CCO2)n1` (centres undefined), for which the INHIBITION was determined as 33.7%.

As to `O=C1COc2ccc(Br)cc2CN1CC1CC1`, the INHIBITION stood at 0.0996%.

As to `Cc1nn(C)c(N2CCOCC2)c1CNCc1ccc(C(C)O)cc1` (centres undefined), the INHIBITION is recorded as 43.2%.

Take `Cc1cccc(CN2C(=O)CCC23CCN(C(=O)c2ccco2)CC3)c1`: the INHIBITION is listed as -7.28%.

As for `CCn1ccnc1CN1CCN(CC(O)CN2CCOCC2)CC1` (centres undefined), the INHIBITION is given as 12.415%.

Turning to `O=C(c1csc(-c2ncccn2)n1)N1CCCC1Cn1cccn1` (centres undefined), the INHIBITION is on record as 41.5%.

With `CCc1nn(C)c(Cl)c1CN1CCCC2(C1)CN(C)C(=O)O2` (centres undefined), the INHIBITION is recorded as 14.9%.

As for `Cn1ncc(C(=O)O)c1C(=O)Nc1nc2ccccc2s1`, the INHIBITION was found to be 45.4%.

For `COC[C@@]12CC[C@@H](N3CCOCC3)C[C@H]1CCN(c1cc(C)ccn1)C2`, the INHIBITION is recorded as 70.3%.

For the molecule `Cc1cccc(N2CCN(C(=O)CNCCn3cccn3)CC2)c1`, the INHIBITION is -76.5%.

On to `CCN(CCCNC(=O)c1ccc(C)[nH]c1=O)S(C)(=O)=O`, for which the INHIBITION turned out to be 61%.

With `O=C(NCc1ccc(F)cc1)N1CCN(CC(O)C2CC2)CC1` (centres undefined), the INHIBITION is given as 30.8%.

Regarding `CN(Cc1cccnc1)C1CC2(CCN(Cc3ccccn3)CC2)C1`, the INHIBITION amounted to 50.9%.

For `CSc1ccc(-c2cc(CN)nc3ccnn23)cc1`, the INHIBITION turned out to be 13%.

Consider `Cc1ccn2c(F)c(C(=O)N3CCC4(CCC(=O)N(C)C4)CC3)nc2c1`, for which the INHIBITION is listed as 20.5%.

As to `COc1ccccc1CN(C)Cc1ccnc(C2CCCO2)n1` (centres undefined), the INHIBITION was 14.755%.

As for `Cc1cc(NCc2ccccc2)nc2[nH]nc(N)c12`, the INHIBITION is on record as -0.232%.

For the molecule `O=C(c1ccccn1)N1CCCC2(CCN(c3ccsc3)C2=O)C1` (centres undefined), the INHIBITION is reported as 35.6%.

`CCS(=O)(=O)N1CCN(C(C)c2ccccc2OC)CC1` (centres undefined): the INHIBITION is given as 13.5%.

For the molecule `CC(C)Oc1ncnc2c1CCN(Cc1ccco1)CC2`, the INHIBITION came out at 50.7%.

`Cc1nn(C)c(N(C)C)c1CNCCS(C)(=O)=O`: the INHIBITION is recorded as -21.915%.

As to `Cc1ccc(NCc2cnc3n2CCN(c2ncccn2)CC3)nn1`, the INHIBITION is 35.2%.

As to `Cc1cc(Cl)ccc1C(=O)N1C[C@H](C2CC2)[C@@H](N)C1`, the INHIBITION amounted to 32.2%.

As to `OC1(Cn2ccnc2)CCN(C[C@]2(O)CCCN3CCCC[C@@H]32)CC1`, the INHIBITION is reported as 28.8%.

With `C[C@@H]1CN(CC(=O)NCc2ccccn2)C[C@]1(C)O`, the INHIBITION is 19.8%.

As to `CCC1CCCCN1C(=O)Cn1nc(-c2cc(C)oc2C)cc(N)c1=O` (centres undefined), the INHIBITION was found to be 37.5%.
